Source: PubChem (The Scripps Research Institute Molecular Screening Center)
The list is not random: actives were taken first. Their share in the collection is about 0.9%.
SRC2 TRFRET art: flags TR-FRET format artefacts in PPARgamma SRC-2 recruitment agonist screen; 200,000 compounds, 0.4% hits; TR-FRET ratio at 8 µM; TR-FRET artefact counter-screen; hits give high values; AID 1049; in the data active = TR-FRET ratio above about 2000
PPARg SRC-2 ag: PPARgamma-driven SRC-2 recruitment agonism; activation, % at 8 µM; P37231; PPARgamma LBD-SRC-2 recruitment, biochemical; 200,000 compounds, 0.34% hits
Target sequence (P37231 whole entry, looked up, the tested form may be a part): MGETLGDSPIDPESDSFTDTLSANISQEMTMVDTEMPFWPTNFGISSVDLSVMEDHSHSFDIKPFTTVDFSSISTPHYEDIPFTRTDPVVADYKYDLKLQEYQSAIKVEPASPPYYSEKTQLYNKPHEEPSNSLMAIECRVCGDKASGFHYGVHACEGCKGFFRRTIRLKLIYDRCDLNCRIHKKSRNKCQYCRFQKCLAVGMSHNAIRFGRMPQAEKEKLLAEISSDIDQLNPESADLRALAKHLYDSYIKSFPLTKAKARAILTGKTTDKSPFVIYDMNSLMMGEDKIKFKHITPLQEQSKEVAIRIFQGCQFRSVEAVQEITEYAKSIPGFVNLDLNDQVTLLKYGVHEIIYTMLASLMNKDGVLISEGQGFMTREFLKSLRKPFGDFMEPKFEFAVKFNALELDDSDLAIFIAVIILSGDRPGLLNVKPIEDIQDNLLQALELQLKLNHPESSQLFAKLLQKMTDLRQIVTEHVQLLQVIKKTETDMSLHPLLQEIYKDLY
SRC1 TRFRET art: counter-screen for PPARgamma SRC-1 recruitment agonists: TR-FRET artefact. TR-FRET detection artefact counter-screen, emission ratio; hits give high values. TR-FRET ratio at 8 µM. 99,000 compounds, 0.34% hits; in the data active = TR-FRET ratio above about 2300
PPARg SRC3 recr: agonists of human PPARgamma SRC-3 coactivator recruitment; biochemical PPARgamma/SRC-3 coactivator recruitment assay; AID 731; 200,000 compounds, 0.26% hits; activation, % at 8 µM; P37231; in the data active = activation above about 23%
PPARg SRC-1 ag: promotes SRC-1 coactivator recruitment by human PPARgamma; PPARgamma-SRC-1 coactivator recruitment biochemical assay; activation, % at 8 µM; 200,000 compounds, 0.41% hits; AID 631; in the data active = activation above about 19%
SRC3 TRFRET art: TR-FRET artefact, counter-screen to PPARgamma/SRC-3 agonist assay; PPARgamma/SRC-3 format; hits give high values; TR-FRET ratio at 8 µM; 99,000 compounds, 0.39% hits; in the data active = TR-FRET ratio above about 2000
PPARg SRC2 conf: human PPARgamma SRC-2 recruitment agonism, confirmation | shares compounds with PPARg SRC3 recr | biochemical SRC-2 recruitment by PPARgamma | activation, % at 8 µM | 790 compounds, 52% hits | AID 1297
PPARg SRC1 conf: confirmation of agonists of SRC-1 recruitment by human PPARgamma | shares compounds with PPARg SRC3 recr | PPARgamma–SRC-1 coactivator recruitment biochemical assay | activation, % at 8 µM | 790 compounds, 43% hits; in the data active = activation above about 20%
PPARg SRC3 ag: human PPARgamma SRC-3 recruitment agonism, confirmation. shares compounds with PPARg SRC3 recr. activation, % at 8 µM. 790 compounds, 29% hits. AID 1301. biochemical PPARgamma-SRC-3 coactivator recruitment, agonist mode; in the data active = activation above about 24%
Of the large screens only hits and unclear results are named; the others gave an inactive call (follow-up assays come after a bar, where shown). Cut-off read from the data, not from the text of the source, unless noted: active = activation above about 22%; inactive = the rest.

CN(C)CCCN(C(=O)c1ccc2c(c1)CCCC2)c1nc2c(F)cccc2s1	none
CSc1nnc(-c2ccccc2SC)o1	PPARg SRC-1 ag 22 | PPARg SRC2 conf inactive | PPARg SRC1 conf inactive | PPARg SRC3 ag inactive
O=C(C1=C(O)C(=O)N(CCCN2CCOCC2)C1c1ccncc1)c1cc2ccccc2o1 (stereo unspecified)	SRC1 TRFRET art 2425, PPARg SRC-1 ag 23, SRC3 TRFRET art 2068 | PPARg SRC2 conf 25 | PPARg SRC1 conf inactive | PPARg SRC3 ag inactive
NNc1nc2c(-c3ccc(Cl)cc3)nnn2c2ccccc12	none
CCOC(=O)c1sc(=NC(=O)c2cccs2)n(C)c1C	none
C/C(CC(=O)NC(C)(C)C)=N\NC(N)=S	PPARg SRC-1 ag 21 | PPARg SRC2 conf inactive | PPARg SRC1 conf inactive | PPARg SRC3 ag inactive
